Laboratory results: PubChem BioAssay (NCATS)
Records with an inconclusive call do not appear. Active and inactive are the calls of the source. Calls come from the whole dose curve; as a rule, active = well fitted curve in the direction sought with a large enough effect; inconclusive = small, poorly fitted or top-dose-only effect, or another doubt; inactive = no such curve, though single readings can be large; an effect the other way counts as inactive or inconclusive. Where a SMILES comes first, the peptide text is derived from it. [ ]: non-standard residue; d: D form. Ala(indol-2-yl) = N[C@@H](Cc1cc2ccccc2[nH]1)C(=O)O; Aib = CC(C)(N)C(=O)O

Biological target: Luciferin 4-monooxygenase (Photinus pyralis) (UniProt P08659)
Assay: Primary firefly luciferase (FLuc) qHTS assay for identification of artifact compounds. (AID 1845220); note: nearly all actives have a fitted effect of over 60% in size;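 for activity change, negative = inhibition: plate controls were DMSO vehicle for no effect and no enzyme for full effect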
Settings: purified firefly luciferase, luminescence, 5 min; series mostly up to 54.1 µM; activity change, negative = inhibition: at the top concentration
Summary of the method: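 D-luciferin and ATP (10 uM each, final) in Tris acetate buffer pH 7.6 were incubated with compounds for 15 min at room temperature. The reaction was started with 10 nM Photinus pyralis luciferase and luminescence read after 5 min. Percent inhibition was fitted to a 4-parameter Hill equation.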

Row | SMILES | activity change, negative = inhibition | outcome
1 | N#CC(O[C@@H]1O[C@H](CO)[C@@H](O)[C@H](O)[C@H]1O)c1ccccc1 (stereo partly drawn) | 0.414% (inactive) | –
2 | COC1CC(O[C@H]2CC[C@]3(C)C4CC[C@]5(C)[C@@H](C6=CC(=O)OC6)[C@@H](OC(C)=O)C[C@]5(O)C4CC[C@@H]3C2)OC(C)C1O (stereo partly drawn) | -2.5% [at 25.7 µM] (inactive) | –
3 | CC(=O)O[C@H]1CN2CCC1CC2 | 3.53% (inactive) | –
4 | CC(=O)OC[C@]12C[C@H](O)C(C)=C[C@H]1O[C@@H]1[C@H](O)[C@@H](OC(C)=O)[C@@]2(C)[C@]12CO2 | – | inactive
5 | CC1=CC(=O)[C@@H](O)[C@]2(C)C3[C@@H](O)[C@@H]4OC(=O)[C@@H]([C@H]4C)[C@]3(C)C(=O)C[C@@H]12 (stereo partly drawn) | 2.09% (inactive) | –
6 | CC[C@@H]1C[C@H]2CC[C@H](O2)[C@H](C)C(=O)O[C@@H](C)C[C@@H]2CC[C@@H](O2)[C@@H](C)C(=O)O[C@H](CC)C[C@H]2CC[C@H](O2)[C@H](C)C(=O)O[C@@H](C)C[C@@H]2CC[C@@H](O2)[C@@H](C)C(=O)O1 | – | inactive [at 25.7 µM]
7 | N#Cc1cn([C@@H]2O[C@H](CO)[C@H](O)[C@@H]2O)c2ncnc(N)c12 | -9.82% (inactive) | –

Test system: not listed separately
Assay: Primary fluorescence-based thiol-reactive (MSTI) qHTS assay for identification of artifact compounds. (AID 1845221); note: nearly all actives have a fitted effect of over 65% in size; note: potency is the fitted concentration of half-maximal effect;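 for activity change, negative = thiol reactive: thiol-reactive compounds lower the probe fluorescence signal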
Settings: MSTI thiol-reactivity probe, 1 h; series mostly up to 53.8 µM; activity change, negative = thiol reactive: at the top concentration
Summary of the method: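 Reactivity toward the thiol probe MSTI (4 uM) is scored by fluorescence at Ex/Em 525/598 nm after 1 h at room temperature. Acetyl-MSTI and MSTI define the activity scale.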

Row | SMILES | activity change, negative = thiol reactive | Potency
8 | CC(C)(NC(=O)[C@@H](N)Cc1ccc(O)cc1)C(=O)N[C@@H](Cc1cc2ccccc2[nH]1)C(=O)N[C@@H](Cc1ccccc1)C(=O)O (H-Y[Aib][Ala(indol-2-yl)]F-OH) | 54.2% [at 11.5 µM] (inactive) | –
9 | C=C1[C@@H](C)[C@H]2[C@H](Cc3ccccc3)NC(=O)[C@]23[C@H](OC(C)=O)/C=C/[C@](C)(O)C(=O)[C@@H](C)C/C=C/[C@H]3[C@@H]1O | 58.7% (inactive) | –
10 | C[C@@H]1C[C@@H](O)[C@]2(O)O[C@@H]3C[C@@]4(C=O)C(CC[C@@H]5C4CC[C@]4(C)[C@@](O)(C6=CC(=O)OC6)CC[C@]54O)C[C@H]3OC2O1 (stereo partly drawn) | – | 9.22 µM (active)
11 | CC(=O)OC[C@]12C[C@H](OC(=O)CC(C)C)C(C)=C[C@H]1O[C@@H]1[C@H](O)[C@@H](OC(C)=O)[C@@]2(C)[C@@]12CO2 | 28.2% [at 25.6 µM] (inactive) | –
12 | CC[C@H](C)[C@H](NC(=O)[C@H]1CCCCN1C)C(=O)N(COC(=O)CC(C)C)[C@H](C[C@@H](OC(C)=O)c1nc(C(=O)N[C@@H](Cc2ccc(O)cc2)C[C@H](C)C(=O)O)cs1)C(C)C | 28.3% [at 1.02 µM] (inactive) | –
13 | CN[C@@H]1C[C@H]2O[C@@](C)([C@@H]1OC)n1c3ccccc3c3c4c(c5c6ccccc6n2c5c31)C(=O)NC4 | 49.5% (inactive) | –
14 | CC1=C[C@H]2O[C@@H]3C[C@H]4OC(=O)/C=C/C=C/C(=O)OCC/C(C)=C/C(=O)OC[C@@]2(CC1)[C@]4(C)[C@]31CO1 | 32.1% [at 25.6 µM] (inactive) | –
15 | CC(=O)OC[C@]12C[C@H](OC(=O)CC(C)C)C(C)=C[C@H]1O[C@@H]1[C@H](O)[C@@H](O)[C@@]2(C)[C@]12CO2 | 11.4% [at 25.6 µM] (inactive) | –
16 | CC(=O)OC[C@]12C[C@H](OC(=O)CC(C)C)C(C)=C[C@H]1O[C@@H]1[C@H](O)C[C@@]2(C)[C@]12CO2 | 12.3% [at 25.6 µM] (inactive) | –
17 | COC1CC(O[C@H]2CC[C@]3(C)C4CC[C@]5(C)[C@@H](C6=CC(=O)OC6)[C@@H](OC(C)=O)C[C@]5(O)C4CC[C@@H]3C2)OC(C)C1O[C@@H]1O[C@H](CO)[C@@H](O)[C@H](O)[C@H]1O (stereo partly drawn) | – | 6.3 µM (active)
18 | Cc1c(Cl)c(OCC(=O)N2CCN(C)CC2)nc2sc(C(=O)NC3CC3)c(N)c12 | -0.0537% (inactive) | –
19 | CO[C@H]1[C@H](O)[C@H](O[C@H]2CC[C@]3(C=O)C4CC[C@]5(C)[C@H](C6=CC(=O)OC6)CC[C@]5(O)C4CC[C@@H]3C2)O[C@@H](C)[C@@H]1O (stereo partly drawn) | 2.88% [at 25.6 µM] (inactive) | –
20 | C[C@H]1O[C@@H](O[C@H]2CC[C@]3(C=O)C4CC[C@]5(C)[C@@H](C6=CC(=O)OC6)CC[C@]5(O)[C@@H]4CC[C@]3(O)C2)C[C@@H](O)[C@@H]1O (stereo partly drawn) | 57.3% [at 25.6 µM] (inactive) | –
21 | C[C@]12CC[C@H](O)C[C@H]1CC[C@@H]1[C@@H]2[C@H](O)C[C@]2(C)[C@@H](c3ccc(=O)oc3)CC[C@]12O | 1.28% (inactive) | –
22 | C[C@H]1O[C@@H](O[C@H]2CC[C@]3(CO)C4CC[C@]5(C)[C@@H](C6=CC(=O)OC6)CC[C@]5(O)[C@@H]4CC[C@H]3C2)[C@H](O)[C@H](O)[C@@H]1O[C@@H]1O[C@H](CO)[C@@H](O)[C@H](O)[C@H]1O (stereo partly drawn) | – | 3.16 µM (active)
23 | OCc1nnc2n1-c1ccc(Cl)cc1C(c1ccccc1Cl)=NC2 | 43.6% (inactive) | –
24 | CC[C@@]1(O)C(=O)OCc2c1cc1n(c2=O)Cc2cc3c(OC)cccc3nc2-1 | 47.6% (inactive) | –
25 | CC(=O)O[C@H]1CC[C@@]2(CI)C(=CC[C@@H]3[C@@H]2CC[C@]2(C)C(=O)CC[C@@H]32)C1 | 56.6% (inactive) | –
26 | C=C1[C@@H](C)[C@H]2[C@H](Cc3ccccc3)NC(=O)[C@]23OC(=O)/C=C/C(=O)CCC[C@@H](C)C/C=C/[C@H]3[C@@H]1O | 59.5% (inactive) | –
27 | C[C@H](CCC(=O)O)C[C@H](C)C[C@H](C)C(=O)/C=C(\O)[C@H](C)C[C@H](C)C/C=C/[C@@H](C)[C@@H](O)[C@@H](C)[C@@H](O)C[C@@H]1CC[C@@](C)([C@H]2CC[C@@](C)([C@@H](C)O)O2)O1 | 7.86% [at 25.6 µM] (inactive) | –
28 | C[C@H]1C/C=C/[C@H]2[C@@H]3O[C@]3(C)[C@@H](C)[C@H]3[C@H](Cc4ccccc4)NC(=O)[C@]32OC(=O)O/C=C/[C@@](C)(O)C1=O | 11.1% [at 25.6 µM] (inactive) | –
29 | CC(C)(C)[C@]1(O)C[C@@H]2OC(=O)C[C@@]23C(=O)O[C@@H]2OC(=O)[C@@H](O)[C@]213 | -8.85% (inactive) | –
30 | N#CC(O[C@@H]1O[C@H](CO)[C@@H](O)[C@H](O)[C@H]1O)c1ccccc1 (stereo partly drawn) | 1.55% (inactive) | –
31 | COC1CC(O[C@H]2CC[C@]3(C)C4CC[C@]5(C)[C@@H](C6=CC(=O)OC6)[C@@H](OC(C)=O)C[C@]5(O)C4CC[C@@H]3C2)OC(C)C1O (stereo partly drawn) | 37.8% [at 25.6 µM] (inactive) | –
32 | CC(=O)O[C@H]1CN2CCC1CC2 | 3.9% (inactive) | –
33 | CC(=O)OC[C@]12C[C@H](O)C(C)=C[C@H]1O[C@@H]1[C@H](O)[C@@H](OC(C)=O)[C@@]2(C)[C@]12CO2 | 26.1% (inactive) | –
